Assay [1] in a line: qHTS Assay for Lipid Storage Modulators (AID 1519). Conditions: Drosophila S3 cells, BODIPY lipid droplet/cell ratio, laser cytometry, cells loaded with oleic acid. The method in brief: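 Cells seeded at 5,000 per well were treated with compounds over a concentration series and loaded with oleic acid (400 uM, as added). Lipid droplet fluorescence (488 nm excitation, 500-530 nm channel) was read by laser-scanning cytometry and normalized to 20 uM Triacsin C.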
(In general: In qHTS, concentration-response curves come from the screen itself.)

The target in assay [2] is Lysosomal acid glucosylceramidase (Homo sapiens) (UniProt P04062). Description: Glucocerebrosidase-p2 (AID 348; in the data active means potency below about 10 µM; further: potency means the concentration at half of the fitted maximal effect). Conditions: purified GBA, blue fluorogenic substrate, 40 min. The method in brief:
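Normal human glucocerebrosidase (0.2 nM) with blue fluorogenic substrate (80 uM final) in citrate/phosphate pH 5.9 with 10mM sodium taurocholate, 0.01% tween-20; 40 min RT, NaOH/glycine stop; fluorescence Ex 365/Em 440; AC50 from a titration from 0.6 nM upwards.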

The nature of assay [3]: AP1 Signaling Pathway (AID 357; active means well fitted curve in either direction with a large enough effect, not every such curve was filed as active;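 further: ME-180 reporter cells stimulated with EGF at its EC50 level; on the % scale 0 is the no-effect control and ±100 the full control effect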). Conditions: ME-180 AP-1-bla reporter, EGF-induced, beta-lactamase ratio, 5 h; at 7.69 µM (top of the series) unless noted. The method in brief:
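Titration-series screen for positive or negative modulators of EC50 EGF-induced signaling in ME-180 cells carrying an AP-1-driven beta-lactamase reporter. After 5 hours at 37 degrees Celsius, CCF4 460nm/530nm emission ratio gave %Activity; AC50 values derived.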

The target of assay [4] is Cytochrome P450 1A2 (Homo sapiens) (UniProt P05177). As to the kind of experiment: p450-cyp1a2 (AID 410). Further: potency means the concentration at half of the fitted maximal effect. Conditions: recombinant CYP1A2, luciferin-ME demethylation, luminescence; series mostly up to 57 µM. The method in brief: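 O-Demethylation of luciferin 6' methyl ether by human CYP1A2 is monitored as luciferase luminescence. Substrate sits at Km (100uM); enzyme is 20nM. Values are scaled to 57 uM furafylline as maximal inhibition.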

Assay [5] is described as follows: NFAT Signaling Pathway (AID 444; active means well fitted curve in either direction with a large enough effect, not every such curve was filed as active;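 further: carbachol stimulus at about its EC50 of 1 µM final; on the % scale 0 is the no-effect control and ±100 the full control effect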). Conditions: Jurkat NFAT-bla M1, carbachol, beta-lactamase ratio, 5 h; at 7.69 µM (top of the series) unless noted. The method in brief:
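Read-out: CCF4 FRET ratio (460 nm/530 nm) after 1 h RT dye loading, used for %activity and AC50 from titration series. Cells: Jurkat NFAT-β-lactamase/M1 line, treated with compound plus 1 uM carbachol for 5 h, 37 °C.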

Assay [6] is described as follows: Stat Signaling Pathway (AID 446; active means well fitted curve in either direction with a large enough effect, not every such curve was filed as active;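 further: ME-180 cervical cancer cells given 40 pM IL-6 alongside compound; SIE-controlled beta-lactamase reporter measured as 460/530 nm FRET emission ratio; on the % scale 0 is the no-effect control and ±100 the full control effect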). Conditions: ME-180 (cervical carcinoma) SIE beta-lactamase reporter, IL-6 stimulated, 5 h; at 7.69 µM (top of the series) unless noted. In outline: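 Overnight-plated ME-180 cells bearing a STAT Inducible Element beta-lactamase reporter; 5 h co-exposure to compound and 40 pM IL-6; values normalized to 300 pM IL-6 and 125 nM JAK inhibitor controls.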

Assay [7] concerns the target Glucocorticoid receptor (Homo sapiens) (UniProt P04150). Description: GR-GFP Redistribution (AID 450;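 active means compounds whose dose series gives a full or clear partial fitted curve of increased nuclear translocation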; further: potency means the concentration at half of the fitted maximal effect). Conditions: U2OS GR-GFP nuclear translocation, laser cytometry, 2 h.
For assay [8] the target is unchanged. Description: GR-EFC Redistribution (AID 451). Further: potency means the concentration at half of the fitted maximal effect. Conditions: CHO-K1 GR-EFC translocation, beta-gal luminescence, 2 h. In outline:
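Translocation of GR-ED fusion to nuclear EA restores b-gal, read by luminescence after 1 h room-temperature detection. Engineered CHO-K1 biosensor cells, 1,000/well, exposed 2 h at 37 C to titrations up to 46 uM final.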

Assay [9] concerns the target Mitogen-activated protein kinase 10 (Mus musculus) (UniProt Q61831). Description: JNK3 AlphaScreen Assay (AID 530; active means well fitted curve in either direction with a large enough effect, not every such curve was filed as active;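 further: kinase came from lysate of stimulated human HepG2 cells; signal reports phosphorylation of biotinylated GST-cJun 1-79 at Ser73 with 10 µM ATP; on the % scale 0 is the no-effect control and ±100 the full control effect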). Conditions: JNK3 lysate, c-Jun phosphorylation; series mostly up to 57.1 µM. In outline:
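qHTS titrations with 15 min compound pre-incubation before adding ATP (10 uM final). Read-out: AlphaScreen of Ser73-phosphorylated biotin-GST-cJun using HepG2 lysate JNK3 activated by IL-1β and TNFα.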
(Bead proximity is the source of the signal in Alpha formats.)

Assay [10] deals with 3',5'-cyclic-AMP phosphodiesterase 4B (Homo sapiens) (UniProt Q07343). Description: qHTS Assay for Inhibitors of PDE-IV (AID 607; active means well fitted activation curve with a large enough effect in the main read-out, with a control signal flat, not every such curve was filed as active; further: % of control where 0% means no effect). Conditions: HEK293 ACTOne CNG channel cells, membrane potential fluorescence; series mostly up to 22.9 µM. The method in brief:
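Live HEK293 cells with a modified cyclic nucleotide-gated (CNG) channel report intracellular cAMP via membrane-potential dye fluorescence (ex 535/em 590 nm). Endogenous PDE-IV was targeted. Compounds were tested at up to 22.9 uM final; RO 20-1724 100 uM served as control.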

Assay [11] addresses Dual specificity protein kinase CLK4 (Homo sapiens) (UniProt Q9HAZ1). As to the kind of experiment: qHTS Assay for Inhibitors of CDC-like Kinase 4 (Kinase-Glo Assay) (AID 1770; active means well fitted curve in the direction sought with a large enough effect; an effect the other way counts as inactive or inconclusive; further: on the % scale 0 is the no-effect control and ±100 the full control effect; nearly all actives have a fitted effect of over 65% in size). Conditions: recombinant Clk4, Kinase-Glo ATP depletion luminescence; series mostly up to 66.7 µM. The method in brief:
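Inhibition was judged from remaining ATP, measured by Ultra-Glo luciferase bioluminescence after Clk4 (25 nM) had acted on RS peptide at 1 uM ATP for 4.5 hours, room temperature.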

Assay [12] shares this target. As to the kind of experiment: qHTS Assay for Inhibitors of CDC-like Kinase 4 (ADP-Glo Assay) (AID 1771; active means well fitted curve in the direction sought with a large enough effect; an effect the other way counts as inactive or inconclusive; further: on the % scale 0 is the no-effect control and ±100 the full control effect; nearly all actives have a fitted effect of over 70% in size). Conditions: recombinant CLK4, ADP-Glo luminescence; series mostly up to 80 µM. The method in brief:
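Compounds are pin-transferred onto substrate mix (100 uM RS peptide, 1 uM ATP), then 25 nM Clk4 is added. After 1 hr at room temperature, ADP-Glo reagent runs 45 min, detection reagent 30 min, then luminescence is read.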

Assay [13] shares this target. As to the kind of experiment: qHTS Assay for Inhibitors of CDC-like Kinase 4 (ADP-FP Assay) (AID 1795; active means well fitted curve in the direction sought with a large enough effect; an effect the other way counts as inactive or inconclusive;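 further: recombinant human CLK4 phosphorylating RS repeat peptide at 1 µM ATP; on the % scale 0 is the no-effect control and ±100 the full control effect; nearly all actives have a fitted effect of over 60% in size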). Conditions: Transcreener ADP fluorescence polarization; series mostly up to 50 µM. The method in brief: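 Inhibition of ADP formation by 6.25 nM Clk4 is measured using 1 uM ATP and 100 uM RS repeat peptide over one hour. Produced ADP displaces a fluorescent tracer from antibody, lowering polarization.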

For assay [14], the target named is Ubiquitin carboxyl-terminal hydrolase 1 (Homo sapiens) (UniProt O94782). Description: Inhibitors of USP1/UAF1: Pilot qHTS (AID 504865; active means well fitted curve in the direction sought with a large enough effect; an effect the other way counts as inactive or inconclusive;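 further: rhodamine fluorescence freed from ubiquitin-rhodamine substrate followed over time; top concentration of the series differs between compounds; on the % scale 0 is the no-effect control and ±100 the full control effect; nearly all actives have a fitted effect of over 35% in size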). Conditions: purified USP1/UAF1, Ub-rhodamine cleavage fluorescence; series mostly up to 54.9 µM. The method in brief:
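Kinetic fluorescence assay: 1nM USP1/UAF1, 15 min compound preincubation, then 150nM Ub-Rho; 480/540 nm.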

The target of assay [15] is Cytochrome P450 3A4 (Homo sapiens) (UniProt P08684). Description: qHTS Assay for Inhibitors and Substrates of Cytochrome P450 3A4 (AID 884; active means well fitted curve in the direction sought with a large enough effect; an effect the other way counts as inactive or inconclusive; further: potency means the concentration at half of the fitted maximal effect; nearly all actives have a fitted effect of over 50% in size). Conditions: recombinant CYP3A4, Luciferin-PPXE luminescence; series mostly up to 57.1 µM. In outline: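 Luminescent readout of luciferin produced by CYP3A4 (20 nM) dealkylation of Luciferin-PPXE, 25 uM (its KM). NADPH-driven reaction ran 60 min at RT after 10 min compound preincubation; data scaled to 57 uM ketoconazole as 100% inhibition.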

Assay [16] has the same target. Description: qHTS Assay for Activators of Cytochrome P450 3A4 (AID 885; active means well fitted curve in the direction sought with a large enough effect; an effect the other way counts as inactive or inconclusive; further: nearly all actives have a fitted effect of over 65% in size). Conditions: recombinant CYP3A4, Luciferin-PPXE luminescence, 60 min; series mostly up to 57.1 µM. The method in brief: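 Using 20nM recombinant human CYP3A4 in potassium phosphate (200mM), substrate Luciferin-PPXE at 25uM, luminescent luciferin detection followed a 60-min RT NADPH reaction; data scaled to 57 uM ketoconazole.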

Setting [17] is: measured here: cell count channel max response.
Where [18] appears, read: measured here: lipid channel max response.

Here are results for 5 molecules from PubChem BioAssay (NCATS).

Results filed as inconclusive are left out. Calls of active or inactive are those of the source. Unless noted, the call rests on the fitted dose curve.

Chain of Dual specificity protein kinase CLK4 (Homo sapiens) (Q9HAZ1 whole entry, looked up): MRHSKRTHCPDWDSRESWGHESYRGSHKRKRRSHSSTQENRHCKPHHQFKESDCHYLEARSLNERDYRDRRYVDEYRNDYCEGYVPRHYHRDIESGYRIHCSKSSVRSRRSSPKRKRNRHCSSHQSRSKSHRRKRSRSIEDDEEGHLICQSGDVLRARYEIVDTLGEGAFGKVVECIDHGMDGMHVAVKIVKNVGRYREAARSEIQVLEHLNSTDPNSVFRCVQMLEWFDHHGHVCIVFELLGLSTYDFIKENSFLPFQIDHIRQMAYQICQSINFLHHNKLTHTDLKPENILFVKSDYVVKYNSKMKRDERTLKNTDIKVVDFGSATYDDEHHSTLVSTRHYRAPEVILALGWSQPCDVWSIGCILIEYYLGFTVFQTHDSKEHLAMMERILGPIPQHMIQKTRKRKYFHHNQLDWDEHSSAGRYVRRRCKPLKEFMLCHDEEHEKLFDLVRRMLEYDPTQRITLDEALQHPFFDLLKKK
Chain of Glucocorticoid receptor (Homo sapiens) (P04150 whole entry, looked up): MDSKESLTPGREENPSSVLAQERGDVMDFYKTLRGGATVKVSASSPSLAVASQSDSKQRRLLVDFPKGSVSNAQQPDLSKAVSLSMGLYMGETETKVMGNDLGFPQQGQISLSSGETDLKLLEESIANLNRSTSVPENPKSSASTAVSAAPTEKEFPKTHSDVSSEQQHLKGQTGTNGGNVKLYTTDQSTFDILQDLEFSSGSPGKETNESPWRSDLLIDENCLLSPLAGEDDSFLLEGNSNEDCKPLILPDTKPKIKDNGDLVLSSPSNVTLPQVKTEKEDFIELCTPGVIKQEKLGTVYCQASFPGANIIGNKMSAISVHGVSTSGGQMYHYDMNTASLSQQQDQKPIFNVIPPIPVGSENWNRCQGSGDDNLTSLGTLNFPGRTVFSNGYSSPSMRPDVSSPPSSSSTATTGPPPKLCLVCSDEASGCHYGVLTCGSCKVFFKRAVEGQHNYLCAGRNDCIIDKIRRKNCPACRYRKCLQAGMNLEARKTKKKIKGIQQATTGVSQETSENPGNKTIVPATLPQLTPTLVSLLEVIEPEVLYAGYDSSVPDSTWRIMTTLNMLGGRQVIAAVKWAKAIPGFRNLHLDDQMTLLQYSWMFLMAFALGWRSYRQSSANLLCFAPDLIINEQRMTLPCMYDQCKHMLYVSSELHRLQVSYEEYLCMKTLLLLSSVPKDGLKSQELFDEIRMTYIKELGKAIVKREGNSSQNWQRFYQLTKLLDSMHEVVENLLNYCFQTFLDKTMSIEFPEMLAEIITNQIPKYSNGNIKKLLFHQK
Chain of 3',5'-cyclic-AMP phosphodiesterase 4B (Homo sapiens) (Q07343 whole entry, looked up): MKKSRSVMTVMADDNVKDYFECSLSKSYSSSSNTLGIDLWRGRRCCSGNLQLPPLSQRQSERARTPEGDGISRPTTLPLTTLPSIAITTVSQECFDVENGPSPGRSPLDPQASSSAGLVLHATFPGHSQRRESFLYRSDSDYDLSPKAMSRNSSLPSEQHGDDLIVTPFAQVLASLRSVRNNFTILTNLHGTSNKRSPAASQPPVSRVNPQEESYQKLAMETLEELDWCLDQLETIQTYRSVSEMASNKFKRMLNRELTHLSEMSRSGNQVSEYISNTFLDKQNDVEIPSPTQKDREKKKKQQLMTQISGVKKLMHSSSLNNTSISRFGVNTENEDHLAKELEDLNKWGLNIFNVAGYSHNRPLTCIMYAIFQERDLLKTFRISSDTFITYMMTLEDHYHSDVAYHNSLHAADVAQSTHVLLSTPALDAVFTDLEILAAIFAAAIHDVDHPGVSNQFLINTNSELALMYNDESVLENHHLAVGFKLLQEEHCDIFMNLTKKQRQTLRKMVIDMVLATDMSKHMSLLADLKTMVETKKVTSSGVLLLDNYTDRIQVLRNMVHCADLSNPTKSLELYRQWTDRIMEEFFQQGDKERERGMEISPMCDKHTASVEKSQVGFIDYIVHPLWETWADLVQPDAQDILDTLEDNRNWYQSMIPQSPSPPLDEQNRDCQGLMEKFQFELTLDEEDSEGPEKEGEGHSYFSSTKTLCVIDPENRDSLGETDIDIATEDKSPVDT
Chain of Ubiquitin carboxyl-terminal hydrolase 1 (Homo sapiens) (O94782 whole entry, looked up): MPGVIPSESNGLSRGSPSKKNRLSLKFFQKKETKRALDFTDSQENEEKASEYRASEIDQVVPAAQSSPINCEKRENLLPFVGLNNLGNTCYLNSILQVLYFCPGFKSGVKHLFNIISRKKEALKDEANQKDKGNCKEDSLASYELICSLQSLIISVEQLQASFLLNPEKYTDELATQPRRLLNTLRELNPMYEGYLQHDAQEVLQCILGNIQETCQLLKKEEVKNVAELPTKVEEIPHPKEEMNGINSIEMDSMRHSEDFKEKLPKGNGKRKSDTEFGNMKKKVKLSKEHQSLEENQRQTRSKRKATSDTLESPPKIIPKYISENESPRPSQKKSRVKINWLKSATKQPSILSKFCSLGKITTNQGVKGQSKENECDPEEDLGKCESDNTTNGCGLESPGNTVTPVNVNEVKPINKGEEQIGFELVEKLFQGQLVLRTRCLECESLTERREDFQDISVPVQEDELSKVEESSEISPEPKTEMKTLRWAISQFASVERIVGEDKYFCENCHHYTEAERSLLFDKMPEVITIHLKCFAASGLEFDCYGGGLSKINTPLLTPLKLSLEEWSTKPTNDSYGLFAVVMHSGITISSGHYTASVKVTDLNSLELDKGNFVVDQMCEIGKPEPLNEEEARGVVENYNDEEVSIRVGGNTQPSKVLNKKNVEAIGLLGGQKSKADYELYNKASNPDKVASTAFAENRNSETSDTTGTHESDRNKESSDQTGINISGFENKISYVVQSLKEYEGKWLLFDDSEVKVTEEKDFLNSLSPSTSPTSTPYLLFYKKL
Chain of Cytochrome P450 3A4 (Homo sapiens) (P08684 whole entry, looked up): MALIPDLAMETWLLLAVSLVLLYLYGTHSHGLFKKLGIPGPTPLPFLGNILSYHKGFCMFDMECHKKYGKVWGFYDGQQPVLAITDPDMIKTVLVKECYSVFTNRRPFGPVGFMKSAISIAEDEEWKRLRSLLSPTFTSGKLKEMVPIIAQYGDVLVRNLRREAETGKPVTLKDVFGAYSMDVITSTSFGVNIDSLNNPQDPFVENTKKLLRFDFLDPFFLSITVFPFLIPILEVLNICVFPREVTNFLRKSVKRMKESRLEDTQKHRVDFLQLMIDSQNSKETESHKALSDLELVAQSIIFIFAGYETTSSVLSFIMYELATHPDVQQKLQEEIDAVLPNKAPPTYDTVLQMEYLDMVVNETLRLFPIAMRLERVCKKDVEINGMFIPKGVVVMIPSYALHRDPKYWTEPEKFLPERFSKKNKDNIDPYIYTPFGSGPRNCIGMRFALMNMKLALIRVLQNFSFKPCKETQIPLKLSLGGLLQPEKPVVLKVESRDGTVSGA
Chain of Lysosomal acid glucosylceramidase (Homo sapiens) (P04062 whole entry, looked up): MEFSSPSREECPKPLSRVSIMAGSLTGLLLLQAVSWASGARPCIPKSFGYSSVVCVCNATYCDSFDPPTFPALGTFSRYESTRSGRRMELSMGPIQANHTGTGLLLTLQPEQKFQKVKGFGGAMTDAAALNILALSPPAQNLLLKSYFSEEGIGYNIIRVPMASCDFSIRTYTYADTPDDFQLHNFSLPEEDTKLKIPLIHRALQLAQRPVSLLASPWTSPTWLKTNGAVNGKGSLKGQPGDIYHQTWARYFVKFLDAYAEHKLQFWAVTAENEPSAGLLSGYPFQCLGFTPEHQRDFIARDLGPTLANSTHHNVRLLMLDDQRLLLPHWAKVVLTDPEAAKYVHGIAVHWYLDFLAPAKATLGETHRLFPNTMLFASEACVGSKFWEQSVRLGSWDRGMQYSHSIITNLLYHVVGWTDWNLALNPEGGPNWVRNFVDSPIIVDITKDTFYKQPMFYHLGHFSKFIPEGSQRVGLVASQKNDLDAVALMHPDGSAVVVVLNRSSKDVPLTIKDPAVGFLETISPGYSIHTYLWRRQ
Chain of Cytochrome P450 1A2 (Homo sapiens) (P05177 whole entry, looked up): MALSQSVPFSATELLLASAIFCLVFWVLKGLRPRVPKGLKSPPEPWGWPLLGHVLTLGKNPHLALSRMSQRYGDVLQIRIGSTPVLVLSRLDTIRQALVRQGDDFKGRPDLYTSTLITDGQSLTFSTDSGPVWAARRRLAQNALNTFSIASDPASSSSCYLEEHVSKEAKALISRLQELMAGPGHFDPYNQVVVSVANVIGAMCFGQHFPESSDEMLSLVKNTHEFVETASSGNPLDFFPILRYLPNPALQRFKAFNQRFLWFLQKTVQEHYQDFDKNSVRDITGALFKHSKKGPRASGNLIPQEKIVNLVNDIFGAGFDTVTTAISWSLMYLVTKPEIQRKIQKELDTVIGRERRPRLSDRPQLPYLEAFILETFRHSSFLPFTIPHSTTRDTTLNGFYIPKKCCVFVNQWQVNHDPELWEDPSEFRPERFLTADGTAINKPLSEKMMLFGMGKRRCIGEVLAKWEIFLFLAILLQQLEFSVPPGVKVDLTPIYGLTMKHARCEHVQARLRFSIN

With `CN(C)CCCO[C@H]1C([C@H](O)CO)O[C@@H]2OC(C)(C)O[C@@H]21` (some centres not stated), the activity change, negative = inhibition in [1] (at 57.5 µM (top of the series)) was 1.15% (inactive). Further, the max response in assay [1] (setting [17]) worked out at 19.8%; in [1] (setting [18]) it was 24%.

Regarding `CNC(=O)[C@H]1O[C@@H](n2cnc3c(N)ncnc32)[C@H](O)[C@H]1O`, the activity change, negative = inhibition in assay [1] (at 57.5 µM (top of the series)) was -1.94% (inactive). Besides, the max response is -22.6% in [1] (setting [17]) and -24.5% in [1] (setting [18]).

For `CN1CCN(c2ncc3nc(-c4ccccc4)c(=O)n(C)c3n2)CC1`, the Potency in assay [2] is > 11.4 µM (inactive); in assay [4], 15.8 µM (active); in [7], > 9.22 µM (inactive); in [8], > 46 µM (inactive). Further, the activity change, negative = inhibition is 19.6% (inactive) in assay [3], 23.4% (inactive) in assay [5] and 4.64% (inactive) in [1] (at 57.5 µM (top of the series)). Besides, the activity, negative = inhibition in assay [6] is 20% (inactive). In addition, the Potency result in assay [9], in assay [10], in assay [11], in assay [12], in assay [13] and in [14] was “inactive” throughout. Besides, the max response stood at 14.1% in assay [1] (setting [17]) and 18.5% in [1] (setting [18]).

Take `COc1ccccc1CNc1ncncc1-c1ccccc1OC`: the Potency in assay [2] is > 11.4 µM (inactive); in [7], > 46 µM (inactive); in assay [8], > 46 µM (inactive); in assay [15], 0.199 µM (active). Moreover, the activity change, negative = inhibition is -8.41% (inactive) in assay [3], -16.1% (inactive) in assay [5] and 6.17% (inactive) in assay [1] (at 57.5 µM (top of the series)). Moreover, the activity, negative = inhibition in assay [6] is -9.32% (inactive). For the same molecule, the Potency entry in assay [9], in assay [16] and in [14] was “inactive” in each case. The max response in [1] (setting [17]) came to 3.98%; in assay [1] (setting [18]), 9.74%.

For the molecule `Cc1cc(/C=C\c2ccc3cc(N(C)C)ccc3[n+]2C)c(C)n1-c1ccccc1`, the activity change, negative = inhibition is 12.4% [at 17.2 µM] (inactive) in assay [3] and -5.56% (inactive) in assay [1] (at 25.7 µM (top of the series)). The Potency in assay [7] and in assay [8] was > 20.6 µM (inactive) each time. The Potency result in assay [10] was “inactive”. Moreover, the results for the max response in assay [1] (setting [17]) and in assay [1] (setting [18]) were -11.1% and -18.2%, respectively.
